Screening data as filed in PubChem.
Most compounds without a hit are left out; they make up all but 2.4% or so of the library.
MLLE-PAM2 inh: inhibitors of PABP1 MLLE–PAM2 peptide binding, primary screen, biochemical, fluorescence polarization, FITC-PAM2, GST-MLLE; 360,000 tested, 0.36% active; AID 588489, 2011; inhibition, % at 20 µM; Polyadenylate-binding protein 1 (Homo sapiens), P11940; in the data active = inhibition above about 35%, passing the limit was not always enough;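 note: plate controls were DMSO wells with GST-MLLE for no effect and wells lacking GST-MLLE protein for full effect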
eIF4H inh: human eIF4H binding inhibitors, primary screen, translation initiation inhibitor project, biochemical, uHTS, fluorescence polarization; Eukaryotic translation initiation factor 4H (Homo sapiens), Q15056; eIF4H fluorescence polarization binding assay; inhibition, % at 35 µM; 290,000 tested, 0.94% active;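 note: calls also rest on retests at 20 µM and on dose response follow-up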
HMGR II inh: inhibitors of E. faecalis class II HMGR, primary screen, biochemical, Enterococcus faecalis; purified E. faecalis HMGR, NADPH absorbance 340 nm kinetic; 190,000 tested, 0.41% active; HMG-CoA reductase (Enterococcus faecalis, mvaE); inhibition, % at 10 µM;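 active = inhibition above a set limit, the median over all tested compounds plus 3 SD, cut at about 9.5% in these data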;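 note: enzyme runs in reverse so mevalonate oxidation gives rising NADPH absorbance; 0% = complete reaction with DMSO and 100% = background rate lacking mevalonate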
PHOSPHO1 block: PubChem AID 1565. recombinant PHOSPHO1, absorbance phosphatase assay. inhibition, % at 13.3 µM. 290,000 tested, 1.1% active; in the data active = inhibition above about 60%
Target sequence (Q8TCT1 whole entry, looked up): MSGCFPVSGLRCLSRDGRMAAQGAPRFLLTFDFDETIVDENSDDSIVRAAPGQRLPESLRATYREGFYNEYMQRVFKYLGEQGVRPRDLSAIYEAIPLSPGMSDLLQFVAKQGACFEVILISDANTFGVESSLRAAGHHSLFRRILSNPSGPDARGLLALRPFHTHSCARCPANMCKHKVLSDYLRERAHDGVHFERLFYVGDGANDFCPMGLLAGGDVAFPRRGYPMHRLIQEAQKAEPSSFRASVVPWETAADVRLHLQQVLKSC
PABP polyA inh: PABP poly(A) RNA binding inhibitors, primary screen, biochemical, fluorescence polarization, uHTS; Polyadenylate-binding protein 1 (Homo sapiens), P11940; calls only at 35 µM; 290,000 tested, 1% active;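 note: calls also rest on retests at 20 µM and on dose response follow-up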
* = called active by the depositor; i = inactive; ? = inconclusive; . = no result shown; + = active, no number. Unless noted, the rule behind the calls is not given here.

SMILES | MLLE-PAM2 inh | eIF4H inh | HMGR II inh | PHOSPHO1 block | PABP polyA inh
NS(=O)(=O)c1ccc(-c2ccc(C=O)o2)cc1 | -16 | -4 | -7 | 12 | i
CC(=O)N1CCN(c2ccccc2NC(=O)COc2ccc(Br)cc2)CC1 | 1 | -2 | 13* | -12 | i
COc1ccc([C@H]2CC(=O)C=C(c3cccc4c3Oc3ccccc3S4)C2)cc1OC | 1 | . | . | . | .
[O-][n+]1c2ccccc2[n+]([O-])c2cc(O)ccc21 | 8 | 106* | . | -20 | +
O=C(Cc1ccccc1[N+](=O)[O-])NCC(=O)c1ccc2c(c1)OCO2 | -6 | . | . | . | .
Cc1ccc(NC(=O)CSc2nnc(-c3ccoc3C)n2CCCN(C)C)cc1Cl | -4 | -12 | . | 31 | i
C=CCn1c(N)c(C(=O)OCC)sc1=S | 49* | -13 | 0 | 27 | i
Cc1cc(/C=C2\SC(=S)NC2=O)c(C)n1-c1cccc(O)c1 | -102 | ? | . | 4 | ?
Cn1c(=O)c2c(nc(NCCOc3ccc(C(C)(C)C)cc3)n2C)n(C)c1=O | 4 | 4 | 13* | -3 | i
COC1CCCN(C(=O)c2cccc(OC3CCN(S(C)(=O)=O)CC3)c2)C1 (configuration not stated) | -3 | -16 | . | 50 | i
COc1ccc(C)cc1NC(=O)C(NC(=O)c1cc(OC)c(OC)c(OC)c1)C(C)C (configuration not stated) | -8 | 91* | -8 | 17 | +
CSc1nc(N(CCO)CCO)c2sc3nc(-c4ccco4)c4c(c3c2n1)CCC4 | 31 | 89* | 0 | 79* | +
Cn1c(SCC(=O)NCc2cccs2)nnc1-c1ccncc1 | -15 | -8 | 0 | 69* | i
CCCCC(=O)N1C(C)CCC1C (configuration not stated) | -11 | . | . | . | .
CC(C)(C)N1C(=O)[C@H]2[C@@H](c3ccc(Br)cc3)N3C(=O)N(c4cccc(Cl)c4)C(=O)[C@@]3(Cc3ccccc3)[C@H]2C1=O | -1 | . | . | . | .
CCN(CC)S(=O)(=O)c1cc(NC(=O)Cn2ncc(Cl)c(Cl)c2=O)ccc1C | -23 | 77 | . | 12 | +
O=C(CSc1nnnn1-c1ccccc1)NC(=O)NCc1ccco1 | -42 | 92 | -1 | 34 | i
S=C(NCc1ccccc1)Nc1cccc(Cl)c1 | -12 | -6 | 1 | -5 | i
O=C1NC(c2ccco2)Nc2sc3c(c21)CCN(Cc1ccccc1)C3 (configuration not stated) | -74 | 116* | -8 | 10 | +
CCC(=O)Nc1ccc(Cl)c(NC(=S)NC(=O)COc2ccccc2)c1 | 39* | -4 | -1 | -24 | i
Clc1ccc(-c2nc3ccc(Cl)cn3c2Cc2ccsc2)cc1 | -3 | . | . | . | .
Cc1ccc2[nH]c(=O)c(C(c3nnnn3CC3CCCO3)N3CCCc4ccccc43)cc2c1 (configuration not stated) | 30 | 31 | 0 | 86* | i
O=C(CN1CCN(c2ccccc2)CC1)NC(=O)NCc1ccco1 | 13 | -8 | 0 | 7 | i
CC(C)N1CN(c2ccccc2)C(=S)N(c2ccccc2)C1 | -4 | -5 | . | -1 | i
COc1ccc(NS(=O)(=O)c2ccc(F)c(Cl)c2)cn1 | 47* | ? | . | -7 | ?
SMILES | MLLE-PAM2 inh | eIF4H inh | HMGR II inh | PHOSPHO1 block | PABP polyA inh
O=C(CNC(=O)c1sc2ccccc2c1Cl)Nc1ccccc1F | 0 | . | . | . | .
CCCn1c(SCC(=O)c2cc(C)n(-c3cc(C)on3)c2C)n[nH]c1=O | -12 | . | . | . | .
NC(c1csc(Nc2ccc(C(=O)c3ccccc3)cc2)n1)C1CCCCC1 (configuration not stated) | 6 | . | . | . | .
S=C(Nc1ccc(N2CCOCC2)cc1)Nc1ccc2nc(-c3ccco3)c(-c3ccco3)nc2c1 | 92 | ? | 3 | 92* | ?
C=CCNC(=O)CC1C(=O)NCCN1Cc1ccc(-c2ccccc2)cc1 (configuration not stated) | 1 | 6 | -1 | 41 | i
CCOC(=O)c1cc(C#N)c(SC(C)C(=O)NC2CCCCC2)nc1C (configuration not stated) | -5 | . | . | . | .
Cn1c(=O)c2[nH]c(CN(Cc3ccccc3)Cc3ccccc3)nc2n(C)c1=O | 2 | -13 | -2 | -12 | i
O=C(c1ccc(Cl)nc1)N1CCN(S(=O)(=O)c2ccc(Cl)cc2)CC1 | -5 | 4 | -3 | 20 | i
COc1ccc(S(=O)(=O)N(C)C)cc1NC(=O)c1ccc(OCC(=O)N2CCOCC2)c(OC)c1 | -38 | . | . | . | .
N#Cc1c(NC(=O)CSc2nnnn2C2CCCCC2)sc2c1CCCC2 | -14 | -1 | -2 | 4 | i
Cc1ccccc1NC(=S)C1=C(O)c2sccc2N(C)S1(=O)=O | 19 | 3 | -1 | 92* | i
O=C1NC(=O)C(CC(=O)N(Cc2cccs2)C2(C(=O)NC3CCCCC3)CCCCC2)N1 (configuration not stated) | 7 | + | 0 | -5 | +
COc1cc(OC)cc(C(=O)NC(C(=O)O)C23CC4CC(CC(C4)C2)C3)c1 (configuration not stated) | -8 | 5 | 14* | -14 | i
C=CCNC(=O)CSc1nnc(-c2ccccn2)n1Cc1ccccc1 | 5 | ? | 1 | -4 | +
Nn1c(SCC(=O)NCCN2C(=O)CSC2=O)nnc1-c1ccc(OC(F)F)cc1 | -5 | . | . | . | .
CC(=O)Nc1nc2n(n1)C(c1ccccc1)C=C(c1ccccc1)N2 (configuration not stated) | 59* | 18 | -1 | -2 | i
CC(=O)c1c(C)[nH]c(C(=O)CSc2nnc(CN3CCCCCC3=O)n2-c2ccccn2)c1C | -46 | 0 | 1 | 67* | i
O=C(O)c1cc(-c2ccco2)nc2ccccc12 | 53* | 82* | 3 | 20 | +
O=C1c2cccc3cccc(c23)C(=O)N1CCO | 3 | . | . | . | .
c1ccc2c(c1)[nH]c1c3ccccc3sc21 | 9 | -10 | . | 21 | i
O=C(C(O)c1ccccc1)N1N=C(c2ccccc2)CC1(O)C(F)(F)F (configuration not stated) | 2 | -5 | . | 24 | i
Cc1cccc(NC(=O)CSc2ccc(-c3ccco3)nn2)c1C | 13 | 78* | 0 | -3 | +
O=C1C=CC(=O)N1c1ccc(Nc2ccccc2)cc1 | 41* | . | . | . | .
c1ccc2oc(-c3[nH]ncc3CN(Cc3ccncc3)CC3CCCO3)cc2c1 (configuration not stated) | -12 | -7 | -3 | 60* | i
Cc1ccc(C(=O)NC(C)c2ccc3c(c2)OCO3)s1 (configuration not stated) | -4 | -3 | 13* | 21 | i
CN1C(=O)C(O)(CC(=O)/C=C\c2ccc3c(c2)OCO3)c2ccccc21 (configuration not stated) | -5 | -7 | 11* | 28 | i
COc1ccc(CCNc2nc(-c3ccc(NC(C)=O)cc3)cs2)cc1OC | 2 | -4 | 1 | 4 | i
CCOC(=O)C(NC(=O)Cc1ccccc1)(Nc1cc(C)on1)C(F)(F)F (configuration not stated) | -1 | 0 | 12* | -10 | i
